Shown are actives, neighbours in structure and some others; about 2.8% of the full set was active somewhere.
KDM5B inh: KDM5B demethylase inhibition | Q9UGL1 | 220,000 compounds, 2.6% hits | Potency, µM (doses to about 57.7 µM), actives largely listed as inhibitors | KDM5B demethylase, FDH-coupled NADH fluorescence (FDH is formaldehyde dehydrogenase); further: nearly all actives have a fitted effect of over 70% in size
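qHTS format, multiple compound concentrations. Buffer 50 mM HEPES pH 7.5/0.01% Tween-20; 200 nM KDM5BΔAP final; 10 min compound preincubation; substrate-mix levels 12.5 µM peptide, 25 µM α-KG, 0.25 mM NAD⁺; 30 min RT; ΔRFU.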
SNCA expr inh: inhibitors of alpha-synuclein (SNCA) gene expression; HEK-293 SNCA-luciferase knock-in, luminescence, 24 h; Potency, µM (doses to about 57.2 µM), actives largely listed as inhibitors; 140,000 compounds, 0.17% hits; AID 1671194; further: nearly all actives have a fitted effect of over 45% in size
IP6K1 inh: inhibitors of human IP6K1; Q92551; IP6K1 kinase, ADP-Glo luminescence, 2 h; active compounds read low; activity change, % (series mostly up to about 58 µM); 140,000 compounds, 0.81% hits; in the data active means activity change below about -25%
Target sequence (Q92551 whole entry, looked up): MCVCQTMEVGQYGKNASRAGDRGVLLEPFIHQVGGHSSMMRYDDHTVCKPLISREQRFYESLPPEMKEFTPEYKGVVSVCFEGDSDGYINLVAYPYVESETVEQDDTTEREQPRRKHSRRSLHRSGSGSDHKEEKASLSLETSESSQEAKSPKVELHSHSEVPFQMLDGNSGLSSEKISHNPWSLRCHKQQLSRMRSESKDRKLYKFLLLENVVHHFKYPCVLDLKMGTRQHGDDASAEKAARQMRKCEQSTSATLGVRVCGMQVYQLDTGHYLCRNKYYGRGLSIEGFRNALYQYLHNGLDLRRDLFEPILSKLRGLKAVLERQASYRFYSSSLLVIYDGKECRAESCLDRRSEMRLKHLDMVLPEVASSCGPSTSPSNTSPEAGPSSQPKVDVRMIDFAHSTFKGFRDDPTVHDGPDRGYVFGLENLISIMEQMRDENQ
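ADP-Glo luminescence measures ADP made by human IP6K1 during a 2 h RT reaction with ATP/IP6 (mix at 1.3 mM/130 uM); top library doses 57.5 and 19.1 uM final.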
SNCA viab count: reduces viability of HEK-293 SNCA reporter cells; HEK-293-SNCA-luc viability, GF-AFC fluorescence, 24 h; Potency, µM (top dose mostly 57.1 µM), hits mostly cytotoxic; 150,000 compounds, 0.12% hits; further: nearly all actives have a fitted effect of over 30% in size
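HEK-293-SNCA-luc cells (1500/well) plated 24 h, then exposed 24 h to a dilution series; GF-AFC added 30 min at 37C, fluorescence 405/540 nm; normalised to medium-only and DMSO wells, Hill fit.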
Numbers stand for hits; . = inactive; ? = inconclusive; / = no result given; ! = a repeat was not active. Unless noted, the call rests on the fitted dose curve; in most records, active means well fitted curve in the direction sought with a large enough effect; inconclusive means small, poorly fitted or top-dose-only effect, or another doubt; inactive means no such curve, though single readings can be large; an effect the other way counts as inactive or inconclusive.

SMILES	KDM5B inh	SNCA expr inh	IP6K1 inh	SNCA viab count
CC(O)CCn1ccc2[nH]c(=O)c(C#N)cc2c1=O (centres undefined)	.	.	.	.
COc1ccc2cc(C3CN(Cc4nc(C(N)=O)no4)CCO3)ccc2c1 (centres undefined)	18µM	.	.	.
O=c1cc(-c2ccc(O)c(O)c2)oc2cc(O)cc(O)c12	/	.	/	.
CCN(Cc1cccs1)C(=O)c1cccc(C#N)c1	.	/	/	/
COCc1ccc2c(c1)c(OC(C)(C)C(=O)NC1CCC(O)CC1)nn2Cc1ccccc1 (centres undefined)	25µM	.	.	.
CCONC(=O)c1ccc(OCC(C)C)cc1	.	/	/	/
COC[C@@H]1CN(c2ncccn2)C[C@H]1C(=O)N(C)Cc1ccco1	17.8µM	.	.	.
Cc1ccccc1CN1Cc2nc(-c3ccc4c(c3)OCO4)ccc2OCC1=O	35µM	.	.	?
CCNC(=O)N[C@H]1CO[C@H]2[C@@H]1OC[C@@H]2Nc1nccc(-c2ccc(OC)cc2)n1	28.2µM	.	.	.
CCCN1C(C(=O)c2ccccc2)=C(OC(=O)COc2ccc(C)cc2)c2ccccc2S1(=O)=O	?	?	.	?
Cc1ccc(C)c(N2CCN(S(=O)(=O)c3cnc(N)nc3)CC2)c1	.	.	.	.
Cn1cccc1/C=C(\C#N)c1cccc(Br)c1	.	/	/	/
CC1(CCCCc2ccccc2)COc2ccc(C(=O)NC3CC3)cc2N1 (centres undefined)	28.2µM	.	.	.
CN(CCC(O)c1ccccc1)c1nccc(-c2cccnc2)n1 (centres undefined)	28µM	?	.	.
O=c1c2nc(-c3ccccc3)ccc2ncn1-c1ccccc1	40µM	.	.	.
CC1(CCCCN2CCOCC2)COc2ccc(C(=O)NCc3ccco3)cc2N1 (centres undefined)	35µM	.	.	.
O=C(NCC1Cn2cccc2CN1Cc1ccccc1)c1cncc(Br)c1 (centres undefined)	28µM	.	.	.
C[S+](=O)([O-])N1Cc2ccccc2CC2(CCCCN2CCc2ccccc2)C1 (centres undefined)	.	.	.	.
O=C(NCCc1cnc[nH]1)c1ccc(-c2ncc3cnc(-c4ccccc4)cn23)cc1	/	.	.	.
COc1cccc(NC(=O)Cn2c(N3CCc4ccccc4C3)nc(C)cc2=O)c1	11µM	?	.	?
CCc1cccc(NC(=O)C23CC4CC(CC(C4)C2)C3)c1	.	/	/	/
C=CCn1cc2c3c(cccc31)[C@H](CC(C)C)N[C@H](C(=O)NCCC)C2	?	?	.	.
COCCN(Cc1ccccn1)Cc1cc(=O)c2cc(C)cc(C)c2[nH]1	28µM	.	.	.
CN1CCC(Cn2ccc3c(N4CCOCC4)nc(-c4cccc5[nH]ccc45)cc32)CC1	7.9µM	.	.	?
O=C(c1ccc(F)cc1)N1CCCC(c2nc(-c3ccc(F)cc3)no2)C1 (centres undefined)	/	/	.	.
SMILES	KDM5B inh	SNCA expr inh	IP6K1 inh	SNCA viab count
CCOC(=O)c1c(NC(=O)N2CCN(CC)CC2)sc(C)c1C	.	/	/	/
COc1cccc(-c2ccc3c(n2)CN(CC(=O)N2CCCC2)C(=O)CO3)c1	?	.	.	.
COc1ccc(-c2cc(C(=O)NCCc3ccccc3F)c3cnn(C)c3n2)cc1	/	.	.	.
Cn1ccnc1-c1ccc(N2CCC(CO)(CCOc3ccccc3)CC2)nn1	28µM	.	.	.
COc1ccccc1CNc1ncncc1-c1nc(-c2ccccc2)no1	31.6µM	.	.	.
CNC(=O)c1cc(C)nc2onc(C3CCCN(C(=O)c4ccc(Cl)cc4)C3)c12 (centres undefined)	/	/	.	/
O=C1CCN(CC(O)Cc2ccccc2)c2ccccc2CN1Cc1ccccc1 (centres undefined)	/	/	.	/
Cc1cccc(NC(c2cccc(Cl)c2)c2ccc3cccnc3c2O)n1 (centres undefined)	?	8.9µM	.	.
CCOc1ccc(CC(=O)N2CCC3(CC2)N=C(c2ccc(Cl)cc2)NO3)cc1	16µM	.	.	.
Cc1nc(CNC(=O)c2ccc3oc(-c4cccc(F)c4)nc3c2)cs1	20µM	.	.	.
Cc1cc2nn(CC(=O)N3CCC(C)CC3)c(=O)n2c(N2CCc3ccccc3C2)n1	.	/	/	/
CC(=O)NC1(C)CCN(Cc2ccc(-c3cccc(Cl)c3)cc2)C1 (centres undefined)	?	.	.	.
COc1ccc(-c2cc(C(=O)NCc3cc(C)on3)c3c(c2)N(C)CCO3)cn1	35µM	.	.	.
CCN(CC)C(=O)c1cc2c(s1)CCC(C(=O)N1CCN(c3ccccn3)CC1)C2 (centres undefined)	28.2µM	?	.	.
c1cn2c(NC3CCCCC3)c(-c3ccc(N4CCOCC4)cc3)nc2cn1	.	/	/	/
CC(=O)Nc1cccc(-c2ccc3c(n2)CN(Cc2ccccc2C)C(=O)CO3)c1	.	.	.	?
O=C(N/N=C/c1cccs1)c1ccccc1Br	.	/	/	/
COc1cc(C(=O)NC2CCN(c3cc(-c4cccs4)[nH]n3)C2)cc(OC)c1OC (centres undefined)	?	.	.	.
Cc1cccc(-c2ncc(CN(C)Cc3cccc4ncccc34)cn2)c1	.	.	.	.
Cc1cc(N2CCC(c3nccn3Cc3ccccn3)CC2)nc2ccccc12	31.6µM	.	.	.
COc1cc2c(cc1OC)C(C[C@H]1CN(C(=O)c3ccco3)CC[C@H]1CC(=O)O)=NCC2	28µM	.	.	.
CCOC(=O)NNC(=S)NCC1CCCO1 (centres undefined)	.	/	/	/
Cc1ccc(C#N)c(N2CC[C@@H](c3ccc4c(c3)OCO4)[C@H](O)C2)n1	28µM	.	.	.
COc1ccc(-c2nnc3ccc(N4CCC(c5ccccc5)CC4)nn23)nc1	35µM	.	.	.
CC(C)(C)c1ccc(NC(=O)CCC(=O)O)cc1	.	/	/	/
SMILES	KDM5B inh	SNCA expr inh	IP6K1 inh	SNCA viab count
C=CCOc1c(OC)ccc2c1CN(Cc1ccco1)C(=O)CCN2C[C@@H](O)COCc1ccccc1	/	/	.	/
CCOc1ccc(NC(=O)c2c(NCc3cc(OC)c(OC)cc3OC)sc3c2CCCC3)cc1	?	.	-30	.
CN1CCC(N2CC[C@H](c3nc4ccccc4[nH]3)C2)CC1	.	.	.	.
COc1ccc(-c2ccc3nnc(CNC(=O)c4nccc5ccccc45)n3n2)cc1	?	.	.	.
Cc1oc2cc(OCC(=O)NCCCOC(C)C)ccc2c(=O)c1-c1ccc(Cl)cc1	.	/	/	/
O=C(Nc1ccc(F)cc1)c1cn(-c2ccccc2)nn1	.	/	/	/
COc1ccc(-c2noc(-c3nc(-c4cccnc4)no3)n2)cc1	35µM	.	.	.
COc1ccc(C(=O)N[C@@H]2CN(c3ncccn3)C[C@H]2CN(C)C)c(OC)c1	25µM	.	.	.
O=C(NCc1cccc2ccccc12)C(=O)c1c[nH]c2ccccc12	.	/	/	/
